Test results reported in PubChem BioAssay AID1159580 (chemical genetic matrix, 2015).
In all, about 5,500 compounds went through this assay and about 2,000 (36%) were called active. About 18% were inconclusive and are not listed. No stated cut-off is given here; in the data, active means normalized growth mostly below about 0.91 (no sharp cut-off); inconclusive means no clear call, values can overlap the other calls; inactive means mostly above about 0.92. The list shows a part of the results.

Experiment: chemical genetic growth profiling, strain panel (AID 1159580);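 further: tested at 20 µM; growth read once vehicle control cultures reached saturation at 30 °C; 1 = growth at the plate median or of vehicle wells; lower values mean less growth of the strain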
Conditions: growth OD

Measured: normalized growth

Nc1ccc(S(=O)(=O)Nc2ccc(Cl)nn2)cc1
inactive: S. cerevisiae deletion strains, locus YJR043C, strain POL32, active compounds read low 0.991 | S. cerevisiae deletion strains, locus YJR066W, strain TOR1, active compounds read low 0.926 | S. cerevisiae deletion strains, locus YKL009W, strain mrt4, active compounds read low 1.03 | S. cerevisiae deletion strains, locus YKL068W, active compounds read low 0.998 | S. cerevisiae deletion strains, locus YKL085W, strain MDH1 (second series), active compounds read low 0.992 | S. cerevisiae deletion strains, locus YKL085W, strain MDH1, active compounds read low 0.992 | S. cerevisiae deletion strains, locus YKL160W, strain elf1, active compounds read low 0.966 | S. cerevisiae deletion strains, locus YKL190W, strain CNB1, active compounds read low 1.01 | S. cerevisiae deletion strains, locus YKR001C, strain vps1, active compounds read low 0.995 | S. cerevisiae deletion strains, locus YKR026C, strain gcn3, active compounds read low 0.982 | S. cerevisiae deletion strains, locus YKR091W, strain srl3, active compounds read low 0.996 | S. cerevisiae deletion strains, locus YLL001W, strain dnm1, active compounds read low 0.981 | S. cerevisiae deletion strains, locus YLL026W, active compounds read low 0.998 | S. cerevisiae deletion strains, locus YLL041C, strain sdh2, active compounds read low 0.989 | S. cerevisiae deletion strains, locus YLR027C, strain aat2, active compounds read low 0.995 | S. cerevisiae deletion strains, locus YLR039C, strain RIC1, active compounds read low 1.06 | S. cerevisiae deletion strains, locus YLR058C, strain SHM2, active compounds read low 1.01 | S. cerevisiae deletion strains, locus YLR102C, strain apc9, active compounds read low 1 | S. cerevisiae deletion strains, locus YLR113W, strain HOG1, active compounds read low 0.984 | S. cerevisiae deletion strains, locus YLR221C, strain rsa3, active compounds read low 0.991 | S. cerevisiae deletion strains, locus YLR258W, strain gsy2, active compounds read low 0.991 | S. cerevisiae deletion strains, locus YLR262C, strain YPT6 (second series), active compounds read low 0.986 | S. cerevisiae deletion strains, locus YLR262C, strain YPT6, active compounds read low 1.06 | S. cerevisiae deletion strains, locus YLR268W, strain sec22, active compounds read low 1 | S. cerevisiae deletion strains, locus YLR320W, strain mms22, active compounds read low 0.969 | S. cerevisiae deletion strains, locus YLR330W, strain CHS5, active compounds read low 1.01 | S. cerevisiae deletion strains, locus YLR342W, strain FKS1 (second series), active compounds read low 1.05 | S. cerevisiae deletion strains, locus YLR342W, strain FKS1, active compounds read low 0.98 | S. cerevisiae deletion strains, locus YLR357W, strain rsc2, active compounds read low 0.978 | S. cerevisiae deletion strains, locus YLR370C, strain arc18, active compounds read low 0.984 | S. cerevisiae deletion strains, locus YLR371W, strain rom2, active compounds read low 1 | S. cerevisiae deletion strains, locus YLR384C, strain iki3, active compounds read low 0.993 | S. cerevisiae deletion strains, locus YLR418C, strain cdc73, active compounds read low 1.03 | S. cerevisiae deletion strains, locus YML016C, strain PPZ1, active compounds read low 1 | S. cerevisiae deletion strains, locus YML032C, strain rad52, active compounds read low 1.01 | S. cerevisiae deletion strains, locus YML120C, strain ndi1, active compounds read low 0.983 | S. cerevisiae deletion strains, locus YML124C, strain tub3, active compounds read low 1.01 | S. cerevisiae deletion strains, locus YMR058W, strain fet3, active compounds read low 0.987 | S. cerevisiae deletion strains, locus YMR078C, strain ctf18, active compounds read low 1.01 | S. cerevisiae deletion strains, locus YMR125W, strain sto1, active compounds read low 0.984 | S. cerevisiae deletion strains, locus YMR129W, active compounds read low 0.986 | S. cerevisiae deletion strains, locus YMR205C, strain PFK2, active compounds read low 0.97 | S. cerevisiae deletion strains, locus YMR223W, strain ubp8, active compounds read low 1.04 | S. cerevisiae deletion strains, locus YMR231W, strain pep5, active compounds read low 0.987 | S. cerevisiae deletion strains, locus YMR263W, strain SAP30, active compounds read low 0.995 | S. cerevisiae deletion strains, locus YMR307W, strain GAS1, active compounds read low 1.04 | S. cerevisiae deletion strains, locus YNL067W, strain RPL9B, active compounds read low 0.983 | S. cerevisiae deletion strains, locus YNL071W, strain lat1, active compounds read low 0.995 | S. cerevisiae deletion strains, locus YNL183C, strain NPR1, active compounds read low 0.927 | S. cerevisiae deletion strains, locus YNL209W, strain ssb2, active compounds read low 0.999 | S. cerevisiae deletion strains, locus YNL233W, strain BNI4, active compounds read low 0.989 | S. cerevisiae deletion strains, locus YNL248C, strain rpa49, active compounds read low 0.994 | S. cerevisiae deletion strains, locus YNL250W, strain rad50, active compounds read low 1.03 | S. cerevisiae deletion strains, locus YNL271C, strain bni1, active compounds read low 1 | S. cerevisiae deletion strains, locus YNL298W, strain CLA4, active compounds read low 1 | S. cerevisiae deletion strains, locus YNL307C, strain MCK1, active compounds read low 1.01 | S. cerevisiae deletion strains, locus YNL322C, strain KRE1 (second series), active compounds read low 0.976 | S. cerevisiae deletion strains, locus YNR049C, strain mso1, active compounds read low 0.995 | S. cerevisiae deletion strains, locus YNR052C, strain pop2, active compounds read low 1.01 | S. cerevisiae deletion strains, locus YOL006C, strain TOP1, active compounds read low 0.951 | S. cerevisiae deletion strains, locus YOL012C, strain htz1 1.39 | S. cerevisiae deletion strains, locus YOL147C, strain pex11, active compounds read low 1 | S. cerevisiae deletion strains, locus YOR001W, strain rrp6, active compounds read low 0.995 | S. cerevisiae deletion strains, locus YOR061W, strain CKA2, active compounds read low 1 | S. cerevisiae deletion strains, locus YOR069W, strain VPS5, active compounds read low 1.01 | S. cerevisiae deletion strains, locus YOR070C, strain gyp1, active compounds read low 0.991 | S. cerevisiae deletion strains, locus YOR080W, strain dia2, active compounds read low 0.979 | S. cerevisiae deletion strains, locus YOR083W, strain WHI5, active compounds read low 0.96 | S. cerevisiae deletion strains, locus YOR106W, strain vam3, active compounds read low 0.959 | S. cerevisiae deletion strains, locus YOR136W, strain idh2, active compounds read low 0.995 | S. cerevisiae deletion strains, locus YOR144C, strain elg1, active compounds read low 0.995 | S. cerevisiae deletion strains, locus YOR184W, strain ser1, active compounds read low 1.02 | S. cerevisiae deletion strains, locus YOR231W, strain MKK1, active compounds read low 0.991 | S. cerevisiae deletion strains, locus YOR265W, strain rbl2, active compounds read low 0.999 | S. cerevisiae deletion strains, locus YOR270C, strain vph1, active compounds read low 0.994 | S. cerevisiae deletion strains, locus YOR290C, strain snf2, active compounds read low 0.985 | S. cerevisiae deletion strains, locus YOR316C, strain cot1, active compounds read low 0.997 | S. cerevisiae deletion strains, locus YPL051W, strain arl3, active compounds read low 0.98 | S. cerevisiae deletion strains, locus YPL078C, strain atp4, active compounds read low 0.982 | S. cerevisiae deletion strains, locus YPL106C, strain sse1, active compounds read low 0.969 | S. cerevisiae deletion strains, locus YPL240C, strain hsp82, active compounds read low 0.978 | S. cerevisiae deletion strains, locus YPL256C, strain CLN2, active compounds read low 0.962 | S. cerevisiae deletion strains, locus YPR119W, strain clb2, active compounds read low 0.999 | S. cerevisiae deletion strains, locus YPR141C, strain kar3, active compounds read low 0.995 | S. cerevisiae deletion strains, locus YPR163C, strain tif3, active compounds read low 1.01 | S. cerevisiae deletion strains, locus YPR167C, strain met16, active compounds read low 1 | S. cerevisiae deletion strains, strain wtn01, active compounds read low 1.02 | S. cerevisiae strains, strain wild type, active compounds read low 1.01
